High-throughput results: PubChem, National Center for Advancing Translational Sciences (NCATS)
ELG1 DNA repair = ELG1-dependent DNA repair inhibition; HEK293T ELG1-luciferase reporter, luminescence, 16 h; DNA damage induced by 5-fluorouridine; Potency, µM (top dose mostly 46.1 µM), without a hit: at the top dose activity change, negative = inhibition, usual class: inhibitors; hit rate 2.3% among 330,000; AID 504467; further: potency means the concentration at half of the fitted maximal effect; nearly all actives have a fitted effect of over 55% in size
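Luminescence from the luciferase reporter, measured 30 min after ONE-Glo reagent at room temperature, was the read-out. Beforehand, 2,000 cells per well were exposed for 16 hr at 37 °C to 5-fluorouridine together with compound or vehicle.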
DT40 TDP1 no CPT = qHTS for Inhibitors of human tyrosyl-DNA phosphodiesterase 1 (TDP1): qHTS in cells in absence of CPT | DT40 Tdp1-/- hTDP1 cells, no CPT, ATP luminescence, 48 h | AID 686978, 2013 | hit rate 15% among 420,000 | Potency, µM (series often up to 46.2 µM), without a hit: top-dose activity change, negative = growth inhibition, most hits filed as inhibitors; further: potency means the concentration at half of the fitted maximal effect; nearly all actives have a fitted effect of over 55% in size
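Luminescent ATP content (CellTiter-Glo) served as the growth readout. Knockout chicken DT40 cells expressing human TDP1 were exposed to compounds without camptothecin for a minimum 48 hr at 37 °C.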
Giardia killer = kills Giardia lamblia; AID 540267; Giardia lamblia trophozoite viability; hit rate 0.15% among 340,000; activity change, % at 7.66 µM, hits read low; in the data active means activity change below about -80%; inconclusive means between about -30% and that limit;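 further: parasites exposed to compound for two days anaerobically before the ATP read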
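Luminescent ATP signal served as the viability read-out, measured 15-30 min after adding ATP detection reagent to trophozoites that had been incubated with compounds for 48 hrs at 37 deg C anaerobically at 100 cells/well.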
DT40 TDP1 CPT = DT40-hTDP1 cell growth loss with CPT; chicken DT40 Tdp1-/-;hTDP1 cells + 20 nM CPT, ATP luminescence, 48 h; Potency, µM (titrated, usually from 46.2 µM), for the others: at the top dose activity change, negative = growth inhibition, actives largely listed as inhibitors; hit rate 12% among 420,000; further: potency means the concentration at half of the fitted maximal effect; nearly all actives have a fitted effect of over 55% in size
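Chicken DT40 Tdp1-/- cells stably complemented with human TDP1 were seeded at 400 cells/well in medium containing 20 nM camptothecin, exposed to pin-transferred compounds, and grown at 37 °C for at least 48 hr. Viability was read as ATP luminescence.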
IL-1B inflam inh = inhibitors of inflammasome signaling (IL-1 beta secretion); activity change, % at 57.5 µM; AID 743279; hit rate 4.7% among 360,000; THP-1 LPS/ATP IL-1B secretion, AlphaLISA, 16 h; active compounds read low; in the data active means activity change below about -50%; inconclusive means mostly about -30% to -49%
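THP-1 cells pretreated 1 hr with compounds (up to 57.5 uM final), then stimulated with LPS (250 ng/mL final) plus ATP (1.25 mM final); secreted IL-1B measured by AlphaLISA after 16 hr, decreased signal indicating inhibition.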
TDP1 inh = inhibitors of human tyrosyl-DNA phosphodiesterase TDP1 | Q9NUW8 | recombinant TDP1, AlphaScreen DNA substrate cleavage | Potency, µM (highest dose often 130 µM), for inactives: top-dose activity change, negative = inhibition, actives largely listed as inhibitors | hit rate 0.28% among 350,000 | AID 485290; further: potency means the concentration at half of the fitted maximal effect; nearly all actives have a fitted effect of over 40% in size
Target sequence (Q9NUW8 whole entry, looked up): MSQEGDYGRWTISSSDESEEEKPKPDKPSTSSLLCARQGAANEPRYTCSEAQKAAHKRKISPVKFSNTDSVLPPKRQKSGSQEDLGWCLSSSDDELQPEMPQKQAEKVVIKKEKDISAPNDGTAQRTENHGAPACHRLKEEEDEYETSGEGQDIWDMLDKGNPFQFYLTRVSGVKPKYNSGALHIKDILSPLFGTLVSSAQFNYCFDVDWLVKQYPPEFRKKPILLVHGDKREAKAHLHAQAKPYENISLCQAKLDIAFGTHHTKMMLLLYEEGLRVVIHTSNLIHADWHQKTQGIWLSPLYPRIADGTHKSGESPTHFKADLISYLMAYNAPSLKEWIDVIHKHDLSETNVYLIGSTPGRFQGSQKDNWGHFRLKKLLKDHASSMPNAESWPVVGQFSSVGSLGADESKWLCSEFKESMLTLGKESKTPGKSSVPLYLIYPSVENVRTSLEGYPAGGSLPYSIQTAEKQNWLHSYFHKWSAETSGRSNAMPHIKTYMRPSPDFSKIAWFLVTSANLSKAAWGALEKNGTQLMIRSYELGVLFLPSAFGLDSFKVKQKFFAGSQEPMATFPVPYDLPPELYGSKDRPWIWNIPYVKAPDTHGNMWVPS
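Enzyme-compound mixtures sat 15 min at room temperature, followed by a 5 min reaction with 15 nM final substrate and 10 min with AlphaScreen beads. Recombinant human Tdp1 was used at 1 nM final.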
Active calls of the source: *; i = inactive; ? = inconclusive; . = no result given; [ ] = remark or other dose. The list is not random: actives were taken first. Their share in the collection is about 19%. Unless noted, the call rests on the fitted dose curve; in most records, active means well fitted curve in the direction sought with a large enough effect; inconclusive means small, poorly fitted or top-dose-only effect, or another doubt; inactive means no such curve, though single readings can be large; an effect the other way counts as inactive or inconclusive. On the % scale 0 is the no-effect control and ±100 the full control effect.

SMILES | ELG1 DNA repair | DT40 TDP1 no CPT | Giardia killer | DT40 TDP1 CPT | IL-1B inflam inh | TDP1 inh
CCC(c1nnc(SCC(=O)Nc2ccc(Cl)cc2C(F)(F)F)n1C1CCCCC1)N(C)C (stereo not given) | 0% | ? | 8 | -24% | ? | 3%
COc1cc(NC(=O)c2ccc(N)nc2)cc(C(=O)Nc2cccc(C(F)(F)F)c2)c1 | ? | 16µM* | 7 | ? | -11 | -5%
CCCCOC(=O)C1=C(C)NC(=O)NC1c1cc2c(cc1Br)OCO2 (stereo not given) | 0% | 23µM* | 20 | 23µM* | ? | 4%
O=C1NC(=O)C(Cc2ccccc2F)(C2CCN(Cc3cccn3-c3cccnc3)CC2)N1 (stereo not given) | . | -21% | . | 8% | . | .
COc1ccc(CCn2c3c(c(=O)[nH]c2=O)C(NC(=O)c2ccccc2F)(C(F)(F)F)C(=O)N3)cc1OC (stereo not given) | . | 2% | . | 26% | . | 4%
CCOC(=O)N/N=C1/C[C@@H](O)[C@@H](O)[C@@H]2[C@@H]3C(=O)N(Cc4ccc5c(c4)OCO5)C(=O)[C@H]3CC[C@@H]12 | . | . | . | . | . | 7%[21 µM]
Cc1ccc(C)c(N2CCN(C(=O)CCc3nc(-c4ccccc4C(F)(F)F)no3)CC2)c1 | ? | ? | -17 | ? | ? | -4%[56.1 µM]
O=C(c1ccc(Cl)c(S(=O)(=O)N2CCOCC2)c1)N(Cc1ccco1)Cc1cccs1 | ? | ? | -1 | ? | -3 | -5%
O=C(/C=C/c1cccc(F)c1)N1CCN(c2ccccn2)CC1 | ? | -3% | 6 | -24% | 32 | .
O=C(O)c1ccc(Cn2nnc3sc4c(c3c2=O)CCCC4)cc1 | ? | 0% | -12 | 4% | 42 | 50µM*
C[C@@H]1CCCCO[C@@H](CN(C)Cc2ccc3c(c2)OCO3)[C@@H](C)CN([C@H](C)CO)C(=O)c2cc(NS(=O)(=O)c3ccccc3)ccc2O1 | . | 10µM* | . | 18µM* | -30 | .
O=C(Cc1ccccc1F)Nc1ccc(SC(F)F)cc1 | ? | ? | -14 | ? | -55* | 6%
CCCCOC(=O)c1ccc(NC(=O)CN2C(=O)NC3(CCCCCC3)C2=O)cc1 | 18% | 8.2µM* | 26 | 10µM* | ? | 3%
C[C@@H]1C(=O)O[C@@H]1[C@@H](C)CO[Si](c1ccccc1)(c1ccccc1)C(C)(C)C | . | . | 12 | . | . | -4%
COC(=O)c1c(NC(=O)/C=C/c2ccc(OC)cc2)sc2c1CCC2 | . | -2% | . | 10% | . | 0%
COc1ccc(-c2cc3nc(NCc4ccc(C)cc4C)n(C)c(=O)c3s2)cc1OC | . | ? | . | ? | 49 | .
COC(=O)c1ccc(NCc2cc(O)ccc2O)cc1O | . | 3.3µM* | -16 | 5.2µM* | -104* | .
CCN(CC)C(=O)CSc1nc2c(sc(=S)n2-c2ccccc2)c(=O)n1-c1ccccc1OC | ? | ? | 19 | 9.2µM* | -6 | .
O=C(N/N=C/C(Br)=C\c1ccccc1)c1n[nH]c2c1CCC2 | ? | 0.23µM* | -12 | 0.23µM* | 1 | 4%
O=C(NCC(c1ccco1)N1CCc2ccccc21)c1ccccc1 (stereo not given) | -10% | ? | 22 | ? | -17 | 4%[0.505 µM]
O=C(CSc1nnc(-c2ccncc2)n1-c1ccccc1)N1CCN(c2ccc(Cl)cc2)CC1 | ? | 18µM* | -20 | ? | 14 | 3%
CN1CCCCC1(C)C(=O)NCc1ccc(F)cc1 (stereo not given) | . | 7% | . | -1% | 32 | .
CCOc1ccc(NCc2cccn2-c2nnc(N3CCC(C(=O)NCCCN4CCCCC4)CC3)s2)cc1 | -5% | 23µM* | 10 | ? | -6 | 10%
O=C(COc1ccc2oc(-c3ccco3)cc(=O)c2c1)N1CCCCC1 | 10% | -18% | -26 | ? | -18 | 56µM*
COc1ccccc1CNC(=O)CCc1c(C)nn(-c2ccc(N3CCCC3)nn2)c1C | . | ? | . | ? | . | 7%
SMILES | ELG1 DNA repair | DT40 TDP1 no CPT | Giardia killer | DT40 TDP1 CPT | IL-1B inflam inh | TDP1 inh
Cc1ccc(NC(=O)/C(C#N)=C\c2ccc(-c3ccc(Cl)cc3)o2)c(C)c1 | . | -97% | . | 12µM* | . | 2%[12.3 µM]
O=C1C(=O)c2cccnc2-c2ncccc21 | . | 0.0052µM* | . | 0.033µM* | -108* | .
COc1cccc(S(=O)(=O)N(C)C[C@@H]2Oc3ncc(C#CCN(C)C)cc3C(=O)N([C@H](C)CO)C[C@H]2C)c1 | . | ? | . | -21% | -16 | .
Cc1ccc(NC(=O)c2cc(S(=O)(=O)N3CCOCC3)ccc2Cl)cc1S(=O)(=O)N1CCOCC1 | . | ? | 15 | ? | 31 | .
CC(C)CNC(=O)C1(C)CCCN1Cc1ccccc1OC(F)F (stereo not given) | . | 23µM* | . | 21µM* | -5 | .
COc1cc(C2C(C(=O)c3ccc(C)o3)=C(O)C(=O)N2CCN2CCOCC2)ccc1OCCC(C)C (stereo not given) | 8% | -18% | 11 | -3% | i | 8%
O=C(N/N=C/C=C\c1ccccc1)c1cnccn1 | ? | -20% | 5 | -19% | -11 | 3%
CC(=O)c1cccc(OCC(=O)c2cc(C)n(-c3cc(C)on3)c2C)c1 | ? | 18µM* | -9 | 18µM* | -17 | 6%
O=C(C1=C[C@H](C2CCCCC2)C[C@H](OCc2ccc(CO)cc2)O1)N1CCN(Cc2ccc3c(c2)OCO3)CC1 | -13% | ? | 5 | ? | -70* | 6%
CCc1ccc2c(c1)NC(c1cccs1)=NC(c1ccc(F)cc1)=N2 | . | 23µM* | . | 23µM* | . | 5%
COc1ccc(/C=C/c2cccc[n+]2C)c(O)c1 | -15% | 18µM* | 4 | ? | -13 | .
Cc1ccc(C(=O)NC(=S)NNC(=O)c2ccccc2)cc1 | -9% | ? | -4 | ? | 46 | 2%
Cn1c(=O)n(C)c2cc([N+](=O)[O-])c(N3CCN(S(=O)(=O)c4ccc5ccccc5c4)CC3)cc21 | -15% | ? | 5 | 16µM* | ? | 0%
O=C(CSc1nnc(-c2cccc(S(=O)(=O)N3CCCC3)c2)n1-c1ccccc1)Nc1ccc(C(=O)O)cc1 | 5% | 1% | -23 | -22% | 13 | 79µM*
COC(=O)c1ccc(NC(=S)NC2CC3CCC2C3)cc1 (stereo not given) | ? | 21µM* | 9 | 18µM* | 3 | -1%
CCN(CC)S(=O)(=O)c1cccc(-c2nnc(SCCOc3ccccc3)o2)c1 | ? | 21µM* | 10 | 16µM* | -13 | 1%
COC(=O)c1cc(=O)n(Cc2ccco2)c(=Nc2ccc(F)cc2)s1 | ? | ? | -10 | 21µM* | -18 | .
